Screening data as filed in PubChem.
Myeloid diff 2 = myeloid differentiation induction. ER-HoxA9 myeloid progenitors, lysozyme-GFP differentiation, flow cytometry. calls only at 10 µM. 360,000 compounds, 1% hits;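 active = normalized GFP-positive differentiation at or above the plate's own cutoff, the solvent-only control mean plus 3 SD; inconclusive = no clear call, values can overlap the other calls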;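 note: cells exposed to compound for four days before flow analysis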
SKN-1 block = blocks SKN-1 activity in C. elegans. inhibition, % at 21.8 µM. 360,000 compounds, 0.49% hits. C. elegans VP596 Pgst-4::GFP/RFP ratio, acrylamide-induced, 24 h;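 active = interference check ratio from 0.5 to 1.5 plus GFP to RFP signal ratio inhibition reaching or exceeding a fixed threshold, cut at about 30% in these data, passing the limit was not always enough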
M1 antag = human CHRM1 antagonism. CHO-K1 hM1, Fluo-8 calcium fluorescence, ACh EC80 antagonist. P11229. inhibition, % at 3 µM. 360,000 compounds, 1.3% hits;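 active = percent inhibition above its own plate's cutoff, namely the mean of that plate's compound wells plus 3 SD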;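 note: peak over basal fluorescence ratio during 140 s after agonist addition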
ATG4B inh = ATG4B (human) cysteine protease inhibition; Q9Y4P1; ATG4B cleavage of LC3-PLA2, NBD-HPC fluorescence, 1 h; inhibition, % at 8.33 µM; 340,000 compounds, 0.51% hits; AID 504462; in the data active = inhibition above about 40%
Target sequence (Q9Y4P1 whole entry, looked up): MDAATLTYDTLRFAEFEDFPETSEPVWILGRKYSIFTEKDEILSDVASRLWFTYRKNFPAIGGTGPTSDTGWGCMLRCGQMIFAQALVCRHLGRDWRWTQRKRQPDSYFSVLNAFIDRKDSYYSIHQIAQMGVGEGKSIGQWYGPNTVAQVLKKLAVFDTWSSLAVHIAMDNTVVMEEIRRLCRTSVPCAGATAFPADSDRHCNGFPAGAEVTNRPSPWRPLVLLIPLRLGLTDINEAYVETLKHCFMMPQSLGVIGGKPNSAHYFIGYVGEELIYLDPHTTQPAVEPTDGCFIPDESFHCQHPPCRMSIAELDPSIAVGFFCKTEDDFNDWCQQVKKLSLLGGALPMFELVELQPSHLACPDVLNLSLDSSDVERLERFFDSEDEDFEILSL
CHRM1 PAM = human CHRM1 positive allosteric modulation. P11229. CHO-K1 hM1, Fluo-8 calcium fluorescence, ACh EC20; 0% = ACh EC20, 100% = maximal ACh. activation, % at 3 µM. 360,000 compounds, 0.088% hits. AID 588819; in the data active = activation above about 19%, passing the limit was not always enough
CHRM1 agonist = human M1 muscarinic receptor agonism; activation, % at 3 µM; 360,000 compounds, 0.33% hits; AID 588814; CHO-K1 hM1, Fluo-8 calcium fluorescence, agonist mode; 0% DMSO, 100% acetylcholine EC100; P11229;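 active = activation above the run's mean compound activation plus 3 SD, cut at about 16% in these data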;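 note: peak over basal fluorescence ratio within a 140 s kinetic read after compound addition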
ATG4B confirm = confirmation of human ATG4B inhibitors | ATG4B protease fluorescent substrate cleavage assay | inhibition, % at 8.33 µM | 320 compounds, 92% hits | shares compounds with ATG4B inh; in the data active = inhibition above about 39%
PLA2 counter = counter-screen for ATG4B inhibitors: human phospholipase A2. inhibition, % at 8.33 µM. shares compounds with ATG4B inh. 1,600 compounds, 66% hits. AID 588402. purified PLA2, NBD-C6-HPC fluorescence, 45 min; in the data active = inhibition above about 50%
Target sequence (P04054 whole entry, looked up): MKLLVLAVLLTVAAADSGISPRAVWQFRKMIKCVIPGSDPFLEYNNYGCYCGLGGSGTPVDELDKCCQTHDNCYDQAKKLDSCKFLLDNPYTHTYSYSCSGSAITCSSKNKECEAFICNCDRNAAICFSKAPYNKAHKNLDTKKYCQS
Hits are given with their value; ! = not active in a repeat. The list is not random: actives were taken first. Their share in the collection is about 3.5%.

What do the screens show for `O=C(N/N=C/c1ccc([N+](=O)[O-])o1)C1CCCC1`?
SKN-1 block: inactive; M1 antag: inactive; ATG4B inh: inactive; CHRM1 PAM: inactive; CHRM1 agonist: inactive

Results for O=C(O)CSCC(=O)N1CCN(S(=O)(=O)c2cc(Cl)cc(Cl)c2)CC1 ?
Myeloid diff 2: inactive; SKN-1 block: inactive; M1 antag: inactive; ATG4B inh: inactive; CHRM1 PAM: inactive; CHRM1 agonist: inactive

Results for Fc1cccc(Cl)c1CSc1nnc(COc2cccc3cccnc23)o1 ?
Myeloid diff 2: inactive; SKN-1 block: inactive; M1 antag: inactive; ATG4B inh: 64; CHRM1 PAM: inactive; CHRM1 agonist: inactive; PLA2 counter: 67

How did COc1ccc(S(=O)(=O)Nc2cc3c4c(oc3c3ccccc23)CCCC4=O)cc1 do in these assays?
Myeloid diff 2: inconclusive; SKN-1 block: inactive; M1 antag: inactive; ATG4B inh: inactive; CHRM1 PAM: inactive; CHRM1 agonist: inactive

Results for CCc1ccc(C(CNC(=O)c2ccc3c(=O)n(-c4ccccc4F)c(=S)[nH]c3c2)N(C)C)cc1 (centres undefined) ?
Myeloid diff 2: inactive; SKN-1 block: inactive; M1 antag: 37; ATG4B inh: 70; CHRM1 PAM: inactive; CHRM1 agonist: inactive; PLA2 counter: 83

Results for CC(C)N(Cc1ccccc1)C(=O)C1CCN(c2ncnc3c2nc2n3CCCCC2)CC1 ?
Myeloid diff 2: inactive; SKN-1 block: inactive; M1 antag: inactive; ATG4B inh: 72; CHRM1 PAM: inactive; CHRM1 agonist: inactive; PLA2 counter: 76

How did CCC(NC(=O)CCC(=O)N1CCN(S(=O)(=O)c2ccc(C)cc2)CC1)c1ccc(C)cc1 (centres undefined) do in these assays?
Myeloid diff 2: inactive; SKN-1 block: inactive; M1 antag: inactive; ATG4B inh: inactive; CHRM1 PAM: inactive; CHRM1 agonist: inactive

What do the screens show for `O=C(Oc1c(-c2ccccc2)oc2ccccc2c1=O)c1ccccc1`?
Myeloid diff 2: inactive; SKN-1 block: inactive; M1 antag: inactive; ATG4B inh: 45; CHRM1 PAM: inactive; CHRM1 agonist: inactive; PLA2 counter: 64

What do the screens show for `Nc1nonc1C(=O)NCCN=Cc1cc(Cc2ccccc2)cc(Br)c1O`?
Myeloid diff 2: inactive; SKN-1 block: inactive; M1 antag: inactive; ATG4B inh: 85.6; CHRM1 PAM: inactive; CHRM1 agonist: inactive; PLA2 counter: 71.6

Results for COc1ccc2c(Cl)cc(NC(=O)Nc3c(C)cccc3C)nc2c1 ?
Myeloid diff 2: inactive; SKN-1 block: inactive; M1 antag: inactive; CHRM1 PAM: inactive; CHRM1 agonist: inactive

What do the screens show for `Cc1nn(-c2ccccc2)c(N)c1N=Nc1cccc(S(=O)(=O)N2CCOCC2)c1`?
Myeloid diff 2: inactive; SKN-1 block: inactive; M1 antag: inactive; ATG4B inh: 44; CHRM1 PAM: inactive; CHRM1 agonist: inactive; PLA2 counter: inactive

Results for O=C(NCC1CCN(c2ccc(S(=O)(=O)N3CCOCC3)cc2)CC1)Nc1ccccc1F ?
Myeloid diff 2: inactive; SKN-1 block: inactive; M1 antag: inactive; ATG4B inh: inactive; CHRM1 PAM: inactive; CHRM1 agonist: inactive

What do the screens show for `CC(C)C/C=C1\CCc2c([nH]c3ccccc23)C1=O`?
Myeloid diff 2: inactive; SKN-1 block: inactive; M1 antag: inactive; ATG4B inh: inactive; CHRM1 PAM: inactive; CHRM1 agonist: inactive

What do the screens show for `O=C(NCc1ccccc1)C1CCN(S(=O)(=O)c2ccc(N3CCCC3=O)cc2)CC1`?
Myeloid diff 2: inactive; SKN-1 block: inactive; M1 antag: inactive; ATG4B inh: inactive; CHRM1 PAM: inactive; CHRM1 agonist: inactive

Results for CC(C)c1ccc(Nc2nc(NCc3ccco3)nc(N3CCOCC3)n2)cc1 ?
Myeloid diff 2: inactive; SKN-1 block: inactive; M1 antag: inactive; ATG4B inh: 41; CHRM1 PAM: inactive; CHRM1 agonist: inactive; PLA2 counter: 57

What do the screens show for `CCOc1ccc(NC(=O)c2cccc(S(=O)(=O)NCc3cccnc3)c2)cc1`?
Myeloid diff 2: inactive; SKN-1 block: inactive; M1 antag: inactive; CHRM1 PAM: inactive; CHRM1 agonist: inactive

Results for COc1cccc(Cn2cc(-c3cccc(C(F)(F)F)c3)nn2)c1 ?
Myeloid diff 2: inactive; SKN-1 block: inactive; M1 antag: inactive; ATG4B inh: 50; CHRM1 PAM: inactive; CHRM1 agonist: inactive; PLA2 counter: 68

How did O=C(CSc1nnc(-c2cc3ccccc3cc2O)n1Cc1ccco1)N1CCc2ccccc2C1 do in these assays?
Myeloid diff 2: inactive; SKN-1 block: inactive; M1 antag: inactive; ATG4B inh: 41; CHRM1 PAM: inactive; CHRM1 agonist: inactive; PLA2 counter: 54

How did CCOc1ccc2nc(SCC(=O)N3CCCc4ccccc43)sc2c1 do in these assays?
Myeloid diff 2: inactive; SKN-1 block: inactive; M1 antag: inactive; ATG4B inh: inactive; CHRM1 PAM: inactive; CHRM1 agonist: inactive

What do the screens show for `Cc1cccc(N=Cc2cc(Br)cc(Cl)c2O)c1`?
Myeloid diff 2: inactive; SKN-1 block: inactive; M1 antag: inactive; ATG4B inh: 40.2; CHRM1 PAM: inactive; CHRM1 agonist: inactive; ATG4B confirm: 63.0; PLA2 counter: inactive

What do the screens show for `c1ccc(OCc2nnnn2-c2ccccc2)cc1`?
Myeloid diff 2: inactive; SKN-1 block: inactive; M1 antag: inactive; ATG4B inh: 42.1; CHRM1 PAM: inactive; CHRM1 agonist: inactive; PLA2 counter: inactive

How did O=C(O)c1cc(-c2ccco2)nc2ccc(Br)cc12 do in these assays?
Myeloid diff 2: inactive; SKN-1 block: inactive; M1 antag: inactive; ATG4B inh: 78!; CHRM1 PAM: inactive; CHRM1 agonist: inactive; ATG4B confirm: 65; PLA2 counter: inactive

How did COc1ccc(NC(=S)N2CCC(C(=O)c3ccc(Cl)cc3)CC2)cc1 do in these assays?
Myeloid diff 2: inactive; SKN-1 block: inactive; M1 antag: inactive; ATG4B inh: inactive; CHRM1 PAM: inactive; CHRM1 agonist: inactive

What do the screens show for `CC(C)c1ccc(NC2CCCN(C(=O)c3cscn3)C2)cc1` (centres undefined)?
Myeloid diff 2: inactive; SKN-1 block: inactive; M1 antag: inactive; ATG4B inh: inactive; CHRM1 PAM: inactive; CHRM1 agonist: inactive

What do the screens show for `COCCC(=O)N1CCC(n2nccc2NC(=O)c2ccccc2C)CC1`?
Myeloid diff 2: inactive; SKN-1 block: inactive; M1 antag: inactive; ATG4B inh: inactive; CHRM1 PAM: inactive; CHRM1 agonist: inactive

How did COc1ccc(-n2nc3c(N4CCC(C(=O)N5CCC(C)CC5)CC4)nnc(C)c3c2C)cc1 do in these assays?
Myeloid diff 2: active; SKN-1 block: inactive; M1 antag: inactive; ATG4B inh: 68.4; CHRM1 PAM: inactive; CHRM1 agonist: inactive; PLA2 counter: 75.1

How did Cc1ccccc1S(=O)(=O)N1[C@@H](c2ccccc2)C(C(=O)O)=CC[C@H]1c1ccc(Cl)cc1 do in these assays?
Myeloid diff 2: inactive; SKN-1 block: inactive; M1 antag: inactive; ATG4B inh: inactive; CHRM1 PAM: inactive; CHRM1 agonist: inactive

What do the screens show for `O=C1OC(c2cccs2)=N/C1=C\c1ccc(-c2cccc(Cl)c2)o1`?
Myeloid diff 2: inactive; SKN-1 block: inactive; M1 antag: inactive; ATG4B inh: 71; CHRM1 PAM: inactive; CHRM1 agonist: inactive; ATG4B confirm: 55; PLA2 counter: inactive
